# Source: PubChem BioAssay (several laboratories)
# tim10-1 inh: inhibits growth of tim10-1 mutant yeast. inhibition, % at 20 µM. S. cerevisiae tim10-1 ts strain growth, BacTiter-Glo, 24 h. 330,000 tested, 2.2% active;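 active = inhibition of at least 40%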;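 note: mutant grown at 25 °C; 0% = DMSO wells with yeast and 100% = wells holding no yeast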
# NALP3 yeast inh: inhibitors of NALP3 inflammasome in yeast; inhibition, % at 10 µM; Yeast reconstituted NLRP3/ASC/caspase-1, beta-gal luminescence, 24 h; 330,000 tested, 0.39% active;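 active = inhibition of 50% or more; inactive = inhibition below 50%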;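 note: plate controls were induced DMSO wells for no effect and uninduced yeast grown without galactose for full effect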
# TIM10 inh: TIM10 yeast growth inhibition; S. cerevisiae TIM10 strain growth, BacTiter-Glo luminescence, 24 h; inhibition, % at 10 µM; 330,000 tested, 1.4% active;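 active = inhibition of 40% or more at the single tested concentration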;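 note: wild-type TIM10 isogenic control strain grown at permissive 25 °C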
# PfHsp90 yeast 2: inhibits growth of yeast expressing Plasmodium falciparum Hsp90; S. cerevisiae expressing PfHsp90, BacTiter-Glo ATP, 48 h; yeast lacking PDR1 and PDR3 efflux regulators; inhibition, % at 9.4 µM; 310,000 tested, 0.32% active;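 active = every replicate shows inhibition above about 80%, whatever the replicate mean, limit read from the data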;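 note: 0% = DMSO neutral controls and 100% = 20 µM radicicol positive controls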
# tim23-1 inh: tim23-1 yeast growth inhibition | S. cerevisiae tim23-1 growth, BacTiter-Glo luminescence, 24 h | inhibition, % at 20 µM | 330,000 tested, 1.3% active;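 active = growth inhibition of the mutant yeast at or above 50%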;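 note: temperature-sensitive mutant grown at 25 °C; plate controls were DMSO-treated mutant yeast for no effect and medium wells lacking yeast for full effect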
# SKKanGAS inh: SKKanGAS growth inhibition. S. pyogenes SKKanGAS, kanamycin growth, BacTiter-Glo, 6 h. inhibition, % at 7.5 µM. 300,000 tested, 1.3% active. AID 1662;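 active = mean replicate score, as percent of positive control median, at least 50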;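 note: strain carries kanamycin resistance gene driven by streptokinase promoter and grows in 40 µg/ml kanamycin; loss of luminescence reflects streptokinase promoter inhibition or plain growth inhibition; 0% = median of DMSO wells and 100% = positive control at its reference dose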
# tim10-1 confirm: confirmation of tim10-1 mutant yeast growth inhibitors | shares compounds with tim10-1 inh | S. cerevisiae tim10-1 ts strain growth, BacTiter-Glo, 24 h | inhibition, % at 20 µM | 7,400 tested, 56% active | AID 463213;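 active = inhibition of yeast growth at or above a set limit in either of two repeat tests at 20 µM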;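 note: tim10-1 mutant grown at permissive 25 °C to find synthetic lethal compounds; 0% = DMSO yeast wells and 100% = medium wells without yeast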
# tim10 confirm: confirmation of TIM10 yeast growth inhibitors | shares compounds with TIM10 inh | S. cerevisiae tim10 strain growth, BacTiter-Glo luminescence, 24 h | inhibition, % at 10 µM | 4,600 tested, 63% active;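 active = inhibition of yeast growth at or above a set limit in either of two replicates at 10 µM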;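 note: this counterscreen used the strain with wild-type TIM10; 0% = yeast with DMSO and 100% = medium wells lacking yeast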
# tim23-1 conf: confirmation of tim23-1 mutant yeast growth inhibitors; shares compounds with tim23-1 inh; S. cerevisiae tim23-1 growth, BacTiter-Glo luminescence, 24 h; inhibition, % at 20 µM; 4,400 tested, 83% active; AID 463218;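 active = inhibition above about 39% in either of two replicate wells at 20 µM, limit read from the data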;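 note: temperature-sensitive tim23-1 mutant grown at 25 °C; 0% = DMSO wells with yeast and 100% = medium wells without yeast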
# An asterisk follows results filed as active; x = not tested or not shown. This is a sample that favours compounds with a hit; in the whole collection about 4.6% have one here.
SMILES,tim10-1 inh,NALP3 yeast inh,TIM10 inh,PfHsp90 yeast 2,tim23-1 inh,SKKanGAS inh,tim10-1 confirm,others
CC(C)Oc1cc(-n2c(=S)[nH]c3ccccc3c2=O)c(Cl)cc1Cl,45*,12,45*,-65,53*,1,24,tim10 confirm=42*;tim23-1 conf=52*
O=C1NC(=O)N(c2ccccc2)C(=O)/C1=C\c1ccc([N+](=O)[O-])s1,66*,11,85*,x,68*,-4,76*,tim10 confirm=26;tim23-1 conf=76*
CCN(CC)C(=O)c1ccc(NC(=S)NC(=O)CCc2ccccc2)cc1,42*,5,23,3,33,9,21,
O=C(Nc1ccc(C(F)(F)F)cc1)c1cccn(Cc2ccc3c(c2)OC(F)(F)O3)c1=O,46*,14,33,0,12,13,21,
Cc1cc(C(=O)CS(=O)c2ccc(F)cc2)cc(C)c1OC(=O)N(C)C (stereo not drawn),1,3,-7,6,5,3,x,
CCN(CC)C(=O)c1ccc(NC(=O)Nc2ccccc2F)cc1,56*,5,42*,66,66*,71*,68*,tim10 confirm=40*;tim23-1 conf=64*
C[C@]12CC[C@H](O)CC1=CCC1C2CC[C@@]2(C)C1CC[C@@H]2OCc1ccccc1 (stereo partly drawn),-6,16,-13,29,1,x,x,
CC(C)(O)[C@H]1O[C@H]2CC[C@@]3(C)[C@@](O)(CC[C@H]4Cc5c([nH]c6ccccc56)[C@@]43C)C2=CC1=O,47*,10,30,x,45,7,41*,
Cn1c(O)c(/C=N/N2CCOCC2)c(=O)[nH]c1=S,-17,-1,-4,x,8,-2,x,
COCCCn1c(N)c(C(=O)Nc2ccccc2)c2nc3ccccc3nc21,48*,7,17,x,40,50*,27,
O=C(C(=O)N1CCOCC1)c1cn(Cc2ccccc2)c2ccccc12,20,4,0,-10,13,-1,x,
Cc1cccc(-n2c(/C=C/c3ccc([N+](=O)[O-])o3)nc3ccccc3c2=O)c1,57*,23,47*,-27,27,20,51*,tim10 confirm=-1
O=c1c2ccccc2nc(/C=C/c2ccc([N+](=O)[O-])o2)n1-c1ccc(O)cc1,-4,18,0,-59,-4,9,x,
CCN(CC)C(=O)c1ccc(NC(=O)CCCSc2ccccc2)cc1,6,10,-37,13,16,1,x,
CN1CCN(c2c(C#N)c(C(F)(F)F)nn2C)CC1,6,5,2,10,15,-6,x,
COP(=O)(OC)C(O)C(Cl)(Cl)Cl (stereo not drawn),4,33,-1,x,4,x,x,
CN1C(=O)NC(=O)/C(=C/c2ccc([N+](=O)[O-])s2)C1=O,74*,11,90*,46,71*,8,67*,tim10 confirm=44*;tim23-1 conf=80*
C=CCC1C(=O)NC(=S)NC1=O,-5,16,12,7,17,5,x,
Nc1c(C(=O)OCc2ccccc2)c2nc3ccccc3nc2n1Cc1cccs1,45*,15,2,x,22,56*,20,
O=C1CN=C(c2ccccc2)c2cc(Br)ccc2N1Cc1cc(=O)n2ccccc2n1,41*,-2,25,3,19,3,5,
Cc1[nH]n(-c2ccccc2)c(=O)c1C(c1ccc([N+](=O)[O-])cc1)c1c(C)[nH]n(-c2ccccc2)c1=O,56*,-3,46*,24,45,2,44*,tim10 confirm=33*
Cc1cc(C)cc(NC2=NCCCS2)c1,6,6,7,1,6,5,x,
CCOC(=O)N(c1ccccc1)P1(=S)OCC(C)O1 (stereo not drawn),50*,9,-20,x,7,0,12,
O=C(Nc1cccc(C(F)(F)F)c1)c1cccn(Cc2ccc3c(c2)OC(F)(F)O3)c1=O,49*,4,44*,x,11,31,28,tim10 confirm=35*
CCOC(=O)N(c1ccccc1)P1(=S)OCCO1,-1,4,-9,9,6,-2,x,
SMILES,tim10-1 inh,NALP3 yeast inh,TIM10 inh,PfHsp90 yeast 2,tim23-1 inh,SKKanGAS inh,tim10-1 confirm,others
O=c1c(C=NCc2cccs2)c(O)n(C2CCCCC2)c(=O)n1C1CCCCC1,16,17,19,-1,11,14,x,
COc1ccc(N2C(=O)CC(N3CC=C(c4ccccc4)CC3)C2=O)cc1 (stereo not drawn),43*,11,27,28,28,1,22,
O=P(Nc1cccc(Cl)c1)(Oc1ccccc1)Oc1ccccc1,2,6,4,-42,12,17,x,
CN1C(=O)NC(=O)/C(=C/c2ccc([N+](=O)[O-])o2)C1=O,9,8,-1,x,10,6,x,
C[C@@H]1CC[C@@]2(NC1)O[C@H]1C[C@H]3[C@@H]4CC=C5C[C@@H](O)CC[C@]5(C)[C@H]4CC[C@]3(C)[C@H]1[C@@H]2C,51*,-2,49*,-12,54*,-1,27,tim10 confirm=51*;tim23-1 conf=68*
O=C(N/N=C/c1c(O)n(C2CCCCC2)c(=S)[nH]c1=O)c1ccccc1O,53*,26,-3,10,24,55*,4,
COC(=O)C[C@]1(C(=O)OC)CN(C#N)N(c2ccc(Cl)cc2)C12c1ccccc1-c1ccccc12,46*,26,32,-10,25,-28,21,
N=C(N)c1c(O)n(C2CCCCC2)c(=O)n(C2CCCCC2)c1=O,54*,0,15,-4,66*,13,33*,tim23-1 conf=52*
CC12CN3CN(C1)CC(C)(C3)C2=NO,-9,8,10,-76,3,-1,x,
COC(=O)[C@@H]1[C@@H](C(=O)OC)C2(c3ccccc3-c3ccccc32)N(c2ccc(Cl)cc2)N1C#N,33,9,21,-26,26,0,x,
Cc1ccc(-n2c(O)c(C=Nc3ccc(S(=O)(=O)N(C)C)cc3)c(=O)[nH]c2=O)cc1,11,7,5,3,-10,4,x,
COc1ccc(/C=C/C(=O)NC(=S)N2C[C@H]3C[C@H](C2)c2cccc(=O)n2C3)cc1OC,-15,3,-9,-4,-11,-1,x,
COc1ccc(OC)c(N2C(=O)NC(=O)/C(=C\c3ccc([N+](=O)[O-])s3)C2=O)c1,69*,-15,84*,91*,52*,10,73*,tim10 confirm=40*;tim23-1 conf=72*
